# The list is not random: actives were taken first. Their share in the collection is about 10%.
# hNpr1 antagonist = blocks ANP-stimulated signaling of human Npr1 receptor | Potency, µM (titrated, usually from 46.3 µM), hits mostly inhibitors | 1.6% of 76,000 active | AID 1347048 | P16066 | HEK293 hNpr1 GloSensor cGMP, ANP-stimulated luminescence; calls by dose curve; note: nearly all actives have a fitted effect of over 60% in size
#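 Compound pre-incubated 30 min at room temperature on GloSensor-loaded HEK293 cells stably carrying hNpr1 and the pGS-40F cGMP biosensor. Stimulation uses hNppA at 0.1 nM final; luminescence is taken at baseline and 20 min post-agonist.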
# GPT2 inhibitor = blocks human glutamate pyruvate transaminase 2; Recombinant GPT2, coupled pyruvate oxidase/HRP Amplex Red fluorescence; Q8TD30; AID 1671188; Potency, µM (highest dose often 57.7 µM), actives largely listed as inhibitors; 0.25% of 100,000 active; note: nearly all actives have a fitted effect of over 60% in size
#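 GPT2 10ng/uL, a-KG 250uM, L-Ala 2mM, HEPES pH7.5 + 0.0001% Tween; 30 min RT. Then Amplex mix (PO/HRP/ThPP), 30 min RT dark, fluorescence. AOA 50uM used as positive control.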
# HEK293 tox = cytotoxic compounds in HEK 293 cells; HEK 293 viability, ATP luminescence (CellTiter-Glo), 48-72 h; Potency, µM (titrated, usually from 115 µM), hits mostly inhibitors; 6.6% of 94,000 active; AID 1345083; note: nearly all actives have a fitted effect of over 60% in size
#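 Cytotoxicity was scored by loss of ATP-coupled luminescence (CellTiter-Glo) in HEK 293 cells. Compound treatment ran 48 or 72 hr at 37 degree Celsius, 5% CO2, 95% humidity.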
# Luciferase inh = Photinus pyralis luciferase inhibition; AID 1347043; 2.5% of 76,000 active; P08659; Potency, µM (titrated, usually from 115 µM), usual class: inhibitors; purified P. pyralis luciferase, luminescence, biochemical; note: nearly all actives have a fitted effect of over 65% in size
#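 Luminescence read by CCD imager after adding enzyme (10nM final) to wells holding compound, titrated in qHTS. Substrates 10uM each D-luciferin and ATP; buffer 50mM Tris acetate pH 7.5, 10mM Mg acetate, Tween-20, BSA.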
# NIH3T3 tox = cytotoxic compounds in NIH 3T3 cells; NIH 3T3 viability, CellTiter-Glo ATP luminescence, 48-72 h; Potency, µM (titrated, usually from 96.7 µM), hits mostly inhibitors; 4.3% of 94,000 active; AID 1345082; note: nearly all actives have a fitted effect of over 55% in size
#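 Cytotoxicity is measured as loss of cellular ATP: NIH 3T3 cells (400/well) are exposed to compound for 48 or 72 hr at 37 °C, then CellTiter-Glo luminescence is imaged after 10 min at room temperature.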
# NPR1 antag cnf = hNpr1 antagonism, confirmation assay; HEK293 hNpr1 cGMP GloSensor luminescence, ANP-stimulated; 76% of 1,400 active; shares compounds with hNpr1 antagonist; Potency, µM (doses to about 57.6 µM), most hits filed as inhibitors; AID 1347044; calls by dose curve; note: nearly all actives have a fitted effect of over 70% in size
# NPR2 antag = hNpr2 antagonism, selectivity versus Npr1. Potency, µM (titrated, usually from 57.6 µM), hits mostly inhibitors. shares compounds with hNpr1 antagonist. HEK293 hNpr2 GloSensor cGMP luminescence, CNP-stimulated. 67% of 1,400 active; calls by dose curve; note: nearly all actives have a fitted effect of over 70% in size
# FLuc inh counter = inhibits firefly luciferase, false Npr1 antagonist flag. shares compounds with hNpr1 antagonist. 0.7% of 1,400 active. Potency, µM (doses to about 57.6 µM), hits mostly inhibitors. AID 1347047. purified FLuc enzyme, luminescence, Km substrate
# GloSensor ctrl = reduces cGMP signal in GloSensor control cells; shares compounds with hNpr1 antagonist; HEK293 GloSensor cGMP, SNP-stimulated, luminescence; Potency, µM (doses to about 57.6 µM), most hits filed as inhibitors; 69% of 1,400 active; AID 1347051; calls by dose curve; note: nearly all actives have a fitted effect of over 70% in size
# GPT2 conf = confirmation of human GPT2 inhibitors. AID 1671187. Potency, µM, actives largely listed as inhibitors. GPT2 enzyme, coupled Amplex Red pyruvate fluorescence. 90% of 95 active. shares compounds with GPT2 inhibitor
# Numbers stand for hits; – = inactive; ? = inconclusive; · = not tested or not shown; ! = a repeat was not active. Unless noted, calls come from the whole dose curve; as a rule, active = well fitted curve in the direction sought with a large enough effect; inconclusive = small, poorly fitted or top-dose-only effect, or another doubt; inactive = no such curve, though single readings can be large; an effect the other way counts as inactive or inconclusive.
SMILES,hNpr1 antagonist,GPT2 inhibitor,HEK293 tox,Luciferase inh,NIH3T3 tox,NPR1 antag cnf,NPR2 antag,FLuc inh counter,GloSensor ctrl,others
c1ccc(Nc2cc3c(cn2)CN(Cc2c[nH]c4ccccc24)CCN3)cc1,?,?,?,–,25.1µM,11.1µM,6.27µM,–,?,
O=C(Cc1c[nH]c2ccccc12)N1CCCN(c2cc(-c3ccc(Br)cc3)[nH]n2)CC1,16µM,?,?,–,35µM,24µM,27µM,–,27µM,
COc1ccc(CC(=O)N2CCCN(c3cc(-c4ccc(OC)cc4)[nH]n3)CC2)cc1,?,?,?,–,?,?,?,–,–,
O=C(c1ccc(Cl)nc1)N1CCC(C(=O)N2CCC(N3Cc4cccn4C3=O)CC2)CC1,·,–,–,·,–,·,·,·,·,
COc1cncc(NC(=O)C2=NO[C@@H]3CN(Cc4ccccc4)C[C@H]23)c1,–,–,–,–,?,·,·,·,·,
O=C(C[C@@H]1CCNC[C@@H]1Cc1cc(CC2CCCCC2)on1)NCc1ccccc1,14.1µM,–,?,–,31.6µM,19.8µM,28µM,–,17.7µM,
CCn1cc(CNC(=O)c2ccc(OC3CCN(S(=O)(=O)N(C)C)CC3)cc2)cn1,12.6µM,–,?,–,–,19.3µM,19.3µM,–,10.9µM,
Cn1c(=O)n([C@H]2CCN(C(=O)c3ccco3)C2)c2ncccc21,·,?,–,·,–,·,·,·,·,
COc1ncccc1-c1cc2c(nc1-c1ccccc1)nc(C(=O)NCCN(C)C)n2C,–,–,?,–,?,·,·,·,·,
OCCN(CCO)c1nc(N2CCCCC2)c2nc(N(CCO)CCO)nc(N3CCCCC3)c2n1,·,6.31µM!,·,·,·,·,·,·,·,GPT2 conf=1.72
COc1ccc(C(=O)N2CCN(C(=O)c3nc4cccnc4n(Cc4ccccc4)c3=O)CC2)cc1,·,–,?,·,?,·,·,·,·,
CCC(C)NC(=O)Cn1cccc1-c1nc(-c2ccc(OC)c(F)c2)no1 (stereo not given),–,–,?,–,?,·,·,·,·,
N#Cc1cccc(NC(=O)O[C@@H]2CO[C@H]3[C@@H]2OC[C@@H]3Nc2nccc(-c3cccc(F)c3)n2)c1,11µM,?,10µM,–,22µM,19µM,19µM,–,19µM,
COc1ccc(-n2nc(C3CCCN([S+](=O)([O-])c4cccc(C(F)(F)F)c4)C3)[nH]c2=O)cc1 (stereo not given),–,–,?,–,?,·,·,·,·,
Cc1nc(-c2ccccc2)n(CC(=O)Nc2ccc(C(C)C)cc2)c(=O)c1CCO,–,–,?,–,?,·,·,·,·,
Cc1ccc(-c2cc(N3CCCN(C(=O)C(C)Oc4ccccc4)CC3)n[nH]2)cc1C (stereo not given),–,?,?,–,?,·,·,·,·,
O=C(NCc1ccccc1)c1nc2c(o1)CCN(Cc1ccc(F)cc1)CC2,?,–,?,–,?,35.3µM,35.3µM,–,35.3µM,
CCOc1ccc(C(=O)N2CCCN(c3cc(-c4ccc(Cl)cc4)[nH]n3)CC2)cc1OCC,11µM,–,?,–,?,15µM,17µM,–,15µM,
COc1ccc(-c2noc([C@@H]3C[C@H](NC(=O)c4ccc(F)cc4)CN3C)n2)cc1,–,–,?,–,?,·,·,·,·,
Cc1nn(C)c(C)c1CCC(=O)N1CCC(Cc2noc(-c3ccc(F)cc3)n2)C1 (stereo not given),15.8µM,–,?,–,?,27.3µM,?,–,34.3µM,
Cc1ccc(-c2cc(C(=O)NCc3ccc(F)cc3)nn3cnnc23)cc1,·,–,–,·,–,·,·,·,·,

# Screening results deposited in PubChem by National Center for Advancing Translational Sciences (NCATS).
